Here are results for 40 sequences from the supplement of paper PMC6555819.

This assay has as its system RXRa DBDmut IVT, anti-RXR (DBD mutation: RXRa K156A/R161A, NR concentration 90 nM). Kind of assay: PBM binding z-score (relative to random genomic background probes); higher = stronger binding; sequences stand for … in GC…GCGATTGACAGCGTAGAATGAAGG
The method, boiled down:
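Random background probes are the reference for binding z-scores. These scores derive from regression-normalized fluorescence on custom Agilent 4×180K protein-binding microarrays incubated 1 h with ligand-free nuclear receptor dimers. Binding was detected with antibodies against each partner (one per run).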
Consider TCATATAGGCAAACAGGTGAAAGTCCGTAAGTTA, for which the PBM binding z-score amounted to 1.26. In turn, TCTGCTAGGTCAGTAGGTCAGCTAACGAGCTGCC had a PBM binding z-score of 0.677. Then ATCTCTAGGTAACAAGTTCAGTGAGAGAGAGGAC, with 0.761; and TCGAGTAGGTTTGTCGGGGCATTCAGCCAACATA, with 0.805.

Regarding ATCTCTAGGTAAAAGTTCAGTCAATCCCGAGGAT, the PBM binding z-score stood at 1.12.

TCATATAGGTAAGTGCTAGGTGAAAGTCCGATCT yielded a PBM binding z-score of 1.23.

Sequence ATATGTAGGTTATCGGGTCTTTCAGTTTGCGCAT displayed a PBM binding z-score of 0.92. GCTAGCAGGCCATTTGGGTCACTGAATGACGGGC yielded a PBM binding z-score of 0.125. CAAACTAGGCCACGAAAGGTCAAAGTCGAATGAC returned a PBM binding z-score of 1.47.

Sequence TCTTGAAGATCAATAGAGGTTAAGAAAGTGCGCT came in with a PBM binding z-score of 0.671. AGAAAGAGGTTATACGTAGATCAGGGAAGAAAGT gave a PBM binding z-score of 1.23. Then ATATGTAGGTTAAGGGTAATTCAGGTTGGTTCGC, with 0.754; and TAGCCTAGGTCATTCAGGGGCCAGTTTAGAAAGC, with 1.65; and TCAGACAGGTGGAGGTAACTCAGGTACGCAGTCG, with 0.723. The result for GGAACGAGAGCATTCGAGTTGATAGCATGGCGAT reads 0.441; that for ACTAGCAGACCAAGGGTCACTCAAGATTAGTCCG, 0.335.

Sequence TCAGACAGGTGAAGGTACCTCAGGTACGCAGTCG yielded a PBM binding z-score of 1.1. Sequence CGTCAAAGATCAACTAAGGTAACGTAAAGCACGC came in with a PBM binding z-score of 0.338. Then ATCTATAGGTAAGACTCAGTTCAGTGAAGAACGC, with 0.507; and GCTGCTAGGTCAACAGATGGTCAGCTAAAGCTCG, with 1.22.

In turn, TAGCCCAGGTCATTCAGGGGCCAGTATAGAAAGC yielded a PBM binding z-score of 2.4.

Sequence CGACCAAGGTCAAAGGTCAGTGAAGAGATGACGG had a PBM binding z-score of 3.97. The result for CCGACTGGGGCAGAAGGTTACCATAAGCCAGCCC reads -0.593; that for ATCGAAAGGTCGAAGGTTAGTATACCCACCCGAA, 1.41.

Regarding TCGCGGAGGACACGAAGGTCAGAGCTTTCCAGAG, the PBM binding z-score amounted to 0.372.

For CGAACTGGGTCATTGACAGGACAGTGAATAGTAA, the PBM binding z-score amounted to 1.94. In turn, CCGACTGGGGCAATGGTTACCATACTCAGTACGA came in with a PBM binding z-score of -0.545.

As for TCTTGTAGATCAAAGGTAAAGAAAGCCGAAGCCT, the PBM binding z-score turned out to be 0.56. Then TAGCCTAGGTCATTCCGGGGCCAGTATAGAAAGC, with 1.28; and TCATATAGGTAAATGCTAGTTGAAAGTCCGATCT, with 1.59. The result for GCTTACGGGTCAAAGATTATAGCATGAATAGAAT reads 2.38; that for CCTAGTAGGTCAGGAGGTCACACACCGGATATGA, 1.03; that for TCATAGAGGTAAAGGTGAAAGTCGAACGATATGA, 0.528. The result for ATCTCTAGGTAAAGTACAGTGAAAGATCGATAGA reads 0.55; that for GGAACGAGGGCATTCGAGTTGGTAGCATGGCGAT, 2.93; that for CTTCCAAGGTCAAGGTCAGTGAAAGAGACTCGAA, 3.07.

As for GGAACGACGGCAAGTTGATAGCAGAGTTTGATGG, the PBM binding z-score is -0.124.

The sequence CTCGAAAGGTCGGTAGAGGTGAGTATACGGATAA came in with a PBM binding z-score of 0.197. ACTAGAAGGCCAAGTTTGGGTCACTCAAACAAAG returned a PBM binding z-score of 0.0906. For the sequence TGTCAAACTTCAAAGGTAACGTAAGTATCCACAC, the PBM binding z-score is -0.455.
